# Assay outcomes as filed in PubChem.
# A selection: hits, their analogues and other compounds. The true share with any hit is near 1.4%.
# EPAC1 agonist: agonists of human EPAC1. AID 720707. Potency, µM (highest dose often 154 µM), without a hit: at the highest dose activation, actives largely listed as activators. O95398. 0.073% of 360,000 active. EPAC1 agonist qHTS, biochemical assay; response scale: 100% = response to 6.5 mM cAMP; note: nearly all actives have a fitted effect of over 60% in size
# Target sequence (O95398 whole entry, looked up): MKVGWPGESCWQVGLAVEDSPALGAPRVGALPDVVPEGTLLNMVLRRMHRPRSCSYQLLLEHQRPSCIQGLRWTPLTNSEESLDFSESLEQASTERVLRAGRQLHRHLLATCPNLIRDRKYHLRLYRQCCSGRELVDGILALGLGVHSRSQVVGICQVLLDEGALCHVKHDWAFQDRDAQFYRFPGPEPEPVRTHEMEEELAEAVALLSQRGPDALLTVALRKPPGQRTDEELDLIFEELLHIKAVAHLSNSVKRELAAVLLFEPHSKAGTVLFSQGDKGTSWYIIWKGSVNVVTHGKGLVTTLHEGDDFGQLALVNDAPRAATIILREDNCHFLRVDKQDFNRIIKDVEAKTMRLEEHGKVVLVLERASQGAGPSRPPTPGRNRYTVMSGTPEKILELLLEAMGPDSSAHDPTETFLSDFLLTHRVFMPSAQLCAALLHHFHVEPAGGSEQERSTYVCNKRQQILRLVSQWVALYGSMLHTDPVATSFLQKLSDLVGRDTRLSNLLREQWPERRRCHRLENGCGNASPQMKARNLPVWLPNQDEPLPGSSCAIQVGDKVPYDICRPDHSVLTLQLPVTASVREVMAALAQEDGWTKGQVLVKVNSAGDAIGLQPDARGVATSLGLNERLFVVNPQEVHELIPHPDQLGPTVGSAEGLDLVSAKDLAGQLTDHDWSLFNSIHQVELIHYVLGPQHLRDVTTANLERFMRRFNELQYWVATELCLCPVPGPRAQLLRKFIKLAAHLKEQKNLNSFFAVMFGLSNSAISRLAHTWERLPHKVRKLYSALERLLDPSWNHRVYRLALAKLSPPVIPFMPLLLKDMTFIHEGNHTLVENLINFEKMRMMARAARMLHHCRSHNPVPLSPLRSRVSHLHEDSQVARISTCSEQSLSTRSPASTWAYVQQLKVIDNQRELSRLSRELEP
#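 Normalized to 6.5 mM cAMP, activity reflects EPAC1-catalysed release of BODIPY-GDP from Rap1B, followed kinetically over 30 min at 480 nm excitation, 540 nm emission. Reaction contained 100 nM EPAC1, 250 nM Rap1B-BODIPY-GDP, 50 uM GDP.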
# EPAC2 agonist: EPAC2 (human) agonism. Q8WZA2. EPAC2 activation, biochemical qHTS; response scale: 100% = 6.5 mM cAMP response. Potency, µM (highest dose often 154 µM), for inactives: at the top dose activation, usual class: activators. 0.079% of 360,000 active; note: nearly all actives have a fitted effect of over 50% in size
#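 Readout is BODIPY fluorescence (480 nm excitation, 540 nm emission), which falls as labeled GDP is exchanged off Rap1B. EPAC2 at 100 nM acted on 250 nM RAP1B-BODIPY-GDP with 50 uM GDP present.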
# EPAC1 antagonist: blocks human EPAC1 exchange factor | EPAC1 GEF assay, Rap1b-BODIPY-GDP exchange fluorescence | Potency, µM (doses to about 115 µM), for the others: at the highest dose activity change, negative = inhibition, usual class: inhibitors | 0.14% of 360,000 active | O95398;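 note: plate controls were vehicle for no effect and positive control for full effect; nearly all actives have a fitted effect of over 50% in size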
# BRCA1 expr up: increases BRCA1 expression. MCF7-BRCA1-FFLuc reporter, luminescence, 48 h; response scale: scaled: vehicle 0%, 10 µM genistein 100%. Potency, µM (titrated, usually from 46.1 µM), without a hit: at the highest dose activation, actives largely listed as activators. 1.1% of 380,000 active. AID 624202; note: nearly all actives have a fitted effect of over 80% in size
#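 Luminescence from a BRCA1-driven firefly luciferase in MCF7 cells was read after 48 h compound exposure at 37 C. Data normalized against DMSO and a 10microM genistein activation control, then curve-fitted across the titration.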
# USP1-UAF1 inh: inhibitors of human USP1/UAF1 deubiquitinase; Potency, µM (highest dose often 57.1 µM), for the others: at the highest dose activity change, negative = inhibition, actives largely listed as inhibitors; recombinant USP1/UAF1, Ub-Rhodamine cleavage fluorescence; AID 743255; 0.23% of 390,000 active; note: % is set by controls: 0 for no effect and ±100 for the full control effect; nearly all actives have a fitted effect of over 60% in size
#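 USP1/UAF1 complex (1 nM) preincubated 15 min at room temperature with compound, then Ub-Rho substrate (150 nM final) added. Kinetic fluorescence at 480/540 nm over 6 reads at 60 s intervals; 50 mM HEPES pH 7.8, 0.5 mM EDTA, 0.1 mg/ml BSA, 1 mM TCEP, 0.01% Tween-20.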
# EPAC2 antag: EPAC2 (human) antagonism | EPAC2 GEF exchange of Rap1B-BODIPY-GDP, fluorescence | Potency, µM (top dose mostly 114 µM), without a hit: top-dose activity, negative = inhibition, most hits filed as inhibitors | 0.18% of 360,000 active | AID 720708; note: % is set by controls: 0 for no effect and ±100 for the full control effect; nearly all actives have a fitted effect of over 45% in size
# Starred values were filed as active, the others as inactive; i = inactive; ? = inconclusive; . = no result shown; [ ] = remark or other dose. Calls come from the whole dose curve; as a rule, active = well fitted curve in the direction sought with a large enough effect; inconclusive = small, poorly fitted or top-dose-only effect, or another doubt; inactive = no such curve, though single readings can be large; an effect the other way counts as inactive or inconclusive. Potency is the fitted concentration of half-maximal effect.
SMILES,EPAC1 agonist,EPAC2 agonist,EPAC1 antagonist,BRCA1 expr up,USP1-UAF1 inh,EPAC2 antag
COc1ccc(-c2nc3c(c(SCC(=O)N4CCCCC4)n2)Cc2cc(C)ccc2O3)cc1,.,.,.,.,-25%,.
Cc1c(Cl)cccc1NC(=O)CS(=O)(=O)c1ccccc1,-6%,1%,5%,32%,-15%,5%
O=C(NCc1ccccn1)Nc1cccc(Cl)c1,4%,8%,-9%,13µM*,-21%,0%
COc1ccc(OC)c(/C=C2\Cc3ccccc3C2=O)c1,.,.,.,0%,.,.
Cc1nc(-c2ccccc2)sc1CCNC(=O)C(=O)Nc1ccc2c(c1)OCO2,.,.,.,12%,-26%,.
Cc1ccc(C2CC(c3cccs3)=NN2C(=O)c2ccco2)o1 (stereo not given),12%,10%,-13%,-34%,-24%,28µM*
c1ccc(-c2ccc(-c3csnn3)cc2)cc1,8%,7%,-6%,7.9µM*,-3%,0%
CCC(=O)Nc1cccc(-c2cc3ccccc3oc2=O)c1,1%,1%,-13%,10µM*,-5%,-8%
C/C(=N\NC(=O)c1cccs1)C(C)(C)C,-6%,7%,4%,52%,-19%,14%
Cc1ccc(-c2nc3ccsc3c(=O)o2)cc1,0%,6%,-7%,13µM*,-10%,1%
CC(C)(C)c1ccc(C(=O)NCCc2ccccc2)cc1,-1%,16%,22%,17%,-25%,-1%
CN(C)c1ccc(/C=C(\C#N)C(=O)Nc2nc3c(s2)CCN(Cc2ccccc2)C3)cc1,0%,112µM*,-3%,-22%,4.5µM*,193%
Cc1nc(Nc2cnc(/C=C/c3cc(C(=O)Nc4cccc(C(F)(F)F)c4)ccc3C)cn2)cc(N2CCNCC2)n1,8%,?,-22%,-78%,?,50µM*
CN(C(=O)CSc1ccc2c(c1)OCCO2)c1ccccc1,-14%,0%,3%,10µM*,-14%,-1%
Cc1nn(-c2ccccc2)c(Cl)c1/C=C1\SC(=S)N(CCCCCC(=O)O)C1=O,12%,6%,-9%,-38%,?,40µM*
CCC(=O)Nc1ccc(F)c(Cl)c1,1%,3%,2%,11%,-8%,4%
CCCC(=O)Nc1nnc(-c2ccc3c(c2)OCCO3)o1,9%,11%,6%,6.3µM*,-22%,-3%
Cc1ccc2nc(CSc3nnc(NC(=O)CC(C)C)s3)cc(=O)n2c1,.,.,.,.,-15%,.
O=C(NCc1ccco1)c1ccc2ccccc2c1,-1%,9%,-28%,11µM*,-11%,0%
CCC(=O)Nc1ccccc1C(=O)OCC(=O)c1ccccc1,-2%,2%,4%,2µM*,-14%,-1%
COc1ccc2c(c1OC)C(=O)N1c3ccccc3SC21 (stereo not given),-2%,-9%,-4%,5µM*,-14%,9%
CC(C)(C)c1cc(C2=CSC3=NCCN23)cc(C(C)(C)C)c1O,11%,9%,-8%,-31%,-15%,1%
COc1ccc(NC(=O)Nc2ccc(F)cc2F)c(C)c1,3%,-1%,5%,18%,-17%,9%
Cc1ccc(Cl)cc1NC(=O)COC(=O)CSc1ccccc1,8%,7%,-14%,-14%,-7%,-4%
Cc1cc(-c2nc(-c3ccc(C(C)(C)C)cc3)no2)no1,8%,7%,-10%,7.1µM*,5%,0%
SMILES,EPAC1 agonist,EPAC2 agonist,EPAC1 antagonist,BRCA1 expr up,USP1-UAF1 inh,EPAC2 antag
CCOC(=O)[C@]12CCCC=C1N(CCC1=CCCCC1)C(=O)[C@H](CC(=O)NCc1ccc(C)o1)C2,-1%,-7%,-21%,.,.,?
COc1ccc(-n2c(-c3ccc(F)cc3)cn3c4c(=O)n(C)c(=O)n(C)c4nc23)cc1,.,.,.,23%,-30%,.
O=C(O)c1cc(-c2ccc(/C=C3/SC(=S)N(Cc4ccccc4)C3=O)o2)ccc1Cl,10%,23%,-1%,51%,25µM*,?
S=C(Nc1nc2c(s1)CCCC2)NC1CC1,2%,-5%,-7%,6.3µM*,-11%,-3%
Cc1ccc(SCc2cc(=O)c3c(=O)n(-c4ccccc4)[nH]c3[nH]2)cc1,-1%,0%,79µM*,5%,0%,-23%
CC(C)CN(/C=N/c1sc2c(c1C#N)CCCCC2)CC(C)C,6%,3%,0%,-11%,-10%,0%
Cc1ccc(N=Cc2sc(O)c3ccccc23)c(C)c1,5%,100µM*,-9%,3.2µM*,i,220%
O=C(Nc1cccnc1)c1ccc(CSc2ccccc2)cc1,-1%,-4%,-9%,18%,-13%,9%
Cc1coc2c1C(=O)C(=O)c1c-2ccc2c(C)cccc12,-2%,-1%,79µM*,-82%,28µM*,4%
COc1ccc(-n2c(=O)c3ccccc3n(Cc3ccc(F)cc3Cl)c2=O)cc1OC,.,.,.,0%,-22%,.
O=C(CCS(=O)(=O)c1nc(-c2cccs2)cc(C(F)(F)F)n1)Nc1ccc(OC(F)(F)F)cc1,.,.,.,.,14µM*,.
CCOC(=O)CC(NC(=O)c1cc2cc(Br)cc(OC)c2oc1=O)c1ccc(OC)cc1 (stereo not given),.,.,.,29%,-13%,.
COc1ccc2[nH]cc(CCNC(=O)Cc3ccc(F)cc3)c2c1,12%,5%,-11%,-5%,-8%,15%
Cn1c(NCc2ccc(Cl)cc2)nc2ccccc21,-5%,-2%,-5%,4.5µM*,?,3%
O=C(Nc1ccccc1Cl)c1sccc1-c1ccccc1,17%,19%,-18%,-40%,-7%,-24%
CCOc1ccc(NC(=O)CC2C(=O)N(c3ccc(Cl)cc3)C(=O)N2Cc2cccs2)cc1 (stereo not given),.,.,.,.,-1%,.
C=CC(C)N1C(=O)S/C(=C\c2ccc(N3CCOCC3)cc2C)C1=O (stereo not given),-38%,1%,35µM*,92%,-14%,-1%
CN1C(=O)C2(c3ccccc31)N(c1ccc(Br)cc1)C(=O)CS2(=O)=O (stereo not given),.,.,.,-10%,-27%,.
Nc1ccc(O)c2c(=O)cc(-c3ccccc3Cl)oc12,-5%,-4%,-15%,2.8µM*,?,6%
